A word on the inhibition: it is the drop in the measured response relative to a control, in per cent.

Structures are written as SMILES. Calls of active or inactive are those of the source.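 How the source made its calls, unless noted: active means inhibition over a set limit, the all-compound mean plus 3 SD, in both replicate runs; inconclusive means over that limit in just one replicate run; inactive means at or under that limit in both runs.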

The nature of the first experiment: inhibitors of the yeast RAM network, pilot screen, dse1pr::URA3 reporter, 5-FOA selection (AID 869).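 Further: 0% = DMSO wells with no growth and 100% = 10 µM 1-NA-PP1 with full growth; RAM network block rescues cells from 5-FOA so hits raise OD615 growth.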 The settings on record: S. cerevisiae dse1pr::URA3 5-FOA growth, OD615, 2 d; at 10 µM; stronger effect = higher value; strain carries analog-sensitive mutant Cbk1 kinase.
`CCN(CC)CCCNC(=O)c1cc2c(-c3ccc(Cl)cc3)nn(C)c2s1`: the inhibition is -0.18% (inactive).

For `O=C(NC1CCCC1)C(c1ccc(Cl)cc1)N1CCOCC1` (stereo not given), the inhibition is 1.98% (inactive).

In the case of `COC(=O)c1ccc2c(c1)NC(=O)C1CCCN21` (stereo not given), the inhibition was 0.305% (inactive).

On to `O=C(Nc1ccc2c(c1)OCO2)c1ccncc1`, for which the inhibition is 0.205% (inactive).

As for `COc1ccc(C2C3=C(CC(c4ccco4)CC3=O)Nc3ccccc3N2C(C)=O)cc1` (stereo not given), the inhibition is 1.25% (inactive).

Turning to `COc1cc(NC(=O)c2cc(C(C)C)on2)cc(OC)c1OC`, the inhibition is -0.755% (inactive).

As for `COc1ccc2ccccc2c1C1CC(=O)N2CN(C3CCCCC3)CSC2=C1C#N` (stereo not given), the inhibition was 2.05% (inactive).

As to `CCC(=O)c1ccc(OCC(=O)Nc2nn3cnnc3s2)cc1`, the inhibition is 1.27% (inactive).

With `CCOC(=O)N1CCC(Nc2c(N3CCN(c4cc(Cl)ccc4C)CC3)c(=O)c2=O)CC1`, the inhibition was 2.42% (inactive).

Take `c1ccc(Sc2nc(N3CCCCC3)nc(N3CCCCC3)n2)nc1`: the inhibition was 0.735% (inactive).

As for `Cn1c(=O)c2c(nc(NCc3ccccc3)n2Cc2ccc(F)cc2)n(C)c1=O`, the inhibition is 2.54% (inactive).

Take `COc1ccc(-n2nnc3c(=O)n(CC(=O)N4CCCCC4)cnc32)cc1`: the inhibition is 0.975% (inactive).

For `CCN(CC)CC(=O)Nc1cc(C)c2c(=O)oc3ccccc3c2n1`, the inhibition is 1.04% (inactive).

For `Nn1c(SCc2ccccc2)nnc1-c1ccco1`, the inhibition is 0.67% (inactive).

Consider `c1ccc(OCc2nnc3sc(C4COc5ccccc5O4)nn23)cc1` (stereo not given), for which the inhibition is 2.56% (inactive).

Take `Cn1cnnc1SCc1ccc(C#N)cc1Cl`: the inhibition was 0.175% (inactive).

Turning to `CCOc1ccc(C2C(C(=O)NC)=C(C)Nc3nc4ccccc4n32)cc1OC` (stereo not given), the inhibition was 1.18% (inactive).

For the molecule `Cc1sc2nc(SCC(=O)OC(C)C)n(C)c(=O)c2c1C`, the inhibition was 2.59% (inactive).

With `O=C(O)CCc1n[nH]c(=S)[nH]c1=O`, the inhibition was 0.76% (inactive).

In the case of `COc1ccc(N2CCN(CCCNS(=O)(=O)c3ccc4c(c3)oc(=O)n4C)CC2)cc1`, the inhibition is 1.25% (inactive).

`CCOc1cccc(NC(=O)c2ccc(S(=O)(=O)N3CCCC3)cc2)c1`: the inhibition was 0.965% (inactive).

As for `O=C(CSc1nc2c(c(=O)n1-c1ccc(Br)cc1)SCC2)NCC1CCCO1` (stereo not given), the inhibition is 1.69% (inactive).

As for `COc1cccc(N2C(=O)C3ON(c4ccccc4)C(c4cccs4)C3C2=O)c1` (stereo not given), the inhibition is 2.65% (inactive).

Take `CC(C)n1c(CCC(=O)O)ccc1-c1ccccc1`: the inhibition is 0.285% (inactive).

For the molecule `Cn1c(C(=O)NC2CCCCC2)cc2c(=O)n(C)c3ccccc3c21`, the inhibition was 1.46% (inactive).

In the case of `Cc1c(C(=O)NCC2CCCO2)sc2nc(-c3ccc(F)cc3)cn12` (stereo not given), the inhibition was 0.68% (inactive).

Regarding `CCCCOC(=O)CCc1n[nH]c(=O)[nH]c1=O`, the inhibition is 2.12% (inactive).

As for `Cc1ccc(C(c2sc3ncnn3c2O)N2CCC(C)CC2)cc1` (stereo not given), the inhibition is 1.9% (inactive).

Turning to `C=CCc1ccccc1OCC(O)CN1CCN(c2ccccc2OC)CC1` (stereo not given), the inhibition was 1.39% (inactive).

As to `CC(=O)NCC(=O)NC1(C(=O)NC2CCCC2)CCCCC1`, the inhibition is 4.11% (inactive).

As to `CCN1CCN(C(CNS(=O)(=O)c2ccc(OC)cc2)c2cccnc2)CC1` (stereo not given), the inhibition is 3.57% (inactive).

For the molecule `CCCNC(=O)Cc1cc(=O)[nH]c(=O)[nH]1`, the inhibition is 1.33% (inactive).

`O=C(Nc1ccccc1)OCCOc1ccccc1`: the inhibition was 2.92% (inactive).

`Cc1nc2ccc(S(=O)(=O)NC(C(=O)NC3CCCC3)C(C)C)cc2s1` (stereo not given): the inhibition is 1.04% (inactive).

For `COc1ccc(OC)c(C2CC(=O)N3CN(c4ccccc4)CSC3=C2C#N)c1` (stereo not given), the inhibition was 1.09% (inactive).

`Brc1ccc(-c2nnc(-c3ccccc3Br)o2)cc1`: the inhibition was 2.09% (inactive).

Turning to `CC12C(=O)N(c3ccccn3)C(=O)C1C1C=CC2C1` (stereo not given), the inhibition was 1.26% (inactive).

Turning to `Cc1c(C(=O)NCC2CCCO2)sc2nc(-c3ccccc3)cn12` (stereo not given), the inhibition was 0.15% (inactive).

Take `Cc1ccc(C)c(C(=O)COC(=O)c2ccc(Br)o2)c1`: the inhibition is 0.38% (inactive).

Take `CCOc1ccc(NS(=O)(=O)c2ccc3[nH]c(=O)oc3c2)cc1`: the inhibition is 3.46% (inactive).

The next experiment can be described thus: RAM signaling pathway blockade in yeast – S. cerevisiae, Pdr1DBD-CYC8 efflux-inhibited sensitized strain, primary screen (AID 1298;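 active means RAM network inhibition above 8.4% in each of two replicates, 3 SD over the compound average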;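 further: 0% = DMSO untreated cells without growth and 100% = 10 µM 1-NA-PP1 full growth; higher means more yeast growth rescued from 5-FOA killing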). The settings on record: S. cerevisiae cbk1-as DSE1-URA3 strain, 5-FOA growth OD615, 2 d; at 50 µM; stronger effect = higher value.
Turning to `CCN(CC)CCCNC(=O)c1cc2c(-c3ccc(Cl)cc3)nn(C)c2s1`, the RAM network inhibition was -0.36% (inactive).

Turning to `O=C(NC1CCCC1)C(c1ccc(Cl)cc1)N1CCOCC1` (stereo not given), the RAM network inhibition is 2.55% (inactive).

`COC(=O)c1ccc2c(c1)NC(=O)C1CCCN21` (stereo not given): the RAM network inhibition is -1.29% (inactive).

As to `O=C(Nc1ccc2c(c1)OCO2)c1ccncc1`, the RAM network inhibition is 3.42% (inactive).

Regarding `COc1ccc(C2C3=C(CC(c4ccco4)CC3=O)Nc3ccccc3N2C(C)=O)cc1` (stereo not given), the RAM network inhibition is 0.96% (inactive).

Consider `COc1cc(NC(=O)c2cc(C(C)C)on2)cc(OC)c1OC`, for which the RAM network inhibition is -0.99% (inactive).

As to `COc1ccc2ccccc2c1C1CC(=O)N2CN(C3CCCCC3)CSC2=C1C#N` (stereo not given), the RAM network inhibition was 4.86% (inactive).

As for `CCC(=O)c1ccc(OCC(=O)Nc2nn3cnnc3s2)cc1`, the RAM network inhibition was 6.32% (inactive).

Take `CCOC(=O)N1CCC(Nc2c(N3CCN(c4cc(Cl)ccc4C)CC3)c(=O)c2=O)CC1`: the RAM network inhibition is 2.95% (inactive).

In the case of `c1ccc(Sc2nc(N3CCCCC3)nc(N3CCCCC3)n2)nc1`, the RAM network inhibition is 4.97% (inactive).

With `Cn1c(=O)c2c(nc(NCc3ccccc3)n2Cc2ccc(F)cc2)n(C)c1=O`, the RAM network inhibition was 3.33% (inactive).

Turning to `COc1ccc(-n2nnc3c(=O)n(CC(=O)N4CCCCC4)cnc32)cc1`, the RAM network inhibition is -0.05% (inactive).

With `CCN(CC)CC(=O)Nc1cc(C)c2c(=O)oc3ccccc3c2n1`, the RAM network inhibition was 6.81% (inactive).

For `Nn1c(SCc2ccccc2)nnc1-c1ccco1`, the RAM network inhibition was -1.12% (inactive).

On to `c1ccc(OCc2nnc3sc(C4COc5ccccc5O4)nn23)cc1` (stereo not given), for which the RAM network inhibition is 5.98% (inactive).

On to `Cn1cnnc1SCc1ccc(C#N)cc1Cl`, for which the RAM network inhibition was 4.52% (inactive).

For the molecule `CCOc1ccc(C2C(C(=O)NC)=C(C)Nc3nc4ccccc4n32)cc1OC` (stereo not given), the RAM network inhibition is 2.01% (inactive).

With `Cc1sc2nc(SCC(=O)OC(C)C)n(C)c(=O)c2c1C`, the RAM network inhibition was 2.75% (inactive).

Take `O=C(O)CCc1n[nH]c(=S)[nH]c1=O`: the RAM network inhibition is -0.69% (inactive).

For `COc1ccc(N2CCN(CCCNS(=O)(=O)c3ccc4c(c3)oc(=O)n4C)CC2)cc1`, the RAM network inhibition is 6.05% (inactive).

With `CCOc1cccc(NC(=O)c2ccc(S(=O)(=O)N3CCCC3)cc2)c1`, the RAM network inhibition was -0.21% (inactive).

Consider `O=C(CSc1nc2c(c(=O)n1-c1ccc(Br)cc1)SCC2)NCC1CCCO1` (stereo not given), for which the RAM network inhibition is 2.63% (inactive).

For the molecule `COc1cccc(N2C(=O)C3ON(c4ccccc4)C(c4cccs4)C3C2=O)c1` (stereo not given), the RAM network inhibition was 4.23% (inactive).

For `CC(C)n1c(CCC(=O)O)ccc1-c1ccccc1`, the RAM network inhibition was 1.3% (inactive).

With `Cn1c(C(=O)NC2CCCCC2)cc2c(=O)n(C)c3ccccc3c21`, the RAM network inhibition was 4.6% (inactive).

Turning to `Cc1c(C(=O)NCC2CCCO2)sc2nc(-c3ccc(F)cc3)cn12` (stereo not given), the RAM network inhibition is 3.33% (inactive).

In the case of `CCCCOC(=O)CCc1n[nH]c(=O)[nH]c1=O`, the RAM network inhibition was 2.93% (inactive).

As to `Cc1ccc(C(c2sc3ncnn3c2O)N2CCC(C)CC2)cc1` (stereo not given), the RAM network inhibition was 2.69% (inactive).

For `C=CCc1ccccc1OCC(O)CN1CCN(c2ccccc2OC)CC1` (stereo not given), the RAM network inhibition was 4.75% (inactive).

In the case of `CC(=O)NCC(=O)NC1(C(=O)NC2CCCC2)CCCCC1`, the RAM network inhibition is 2.03% (inactive).

As to `CCN1CCN(C(CNS(=O)(=O)c2ccc(OC)cc2)c2cccnc2)CC1` (stereo not given), the RAM network inhibition was 3.38% (inactive).

Turning to `CCCNC(=O)Cc1cc(=O)[nH]c(=O)[nH]1`, the RAM network inhibition is 1.73% (inactive).

For the molecule `O=C(Nc1ccccc1)OCCOc1ccccc1`, the RAM network inhibition is 1.95% (inactive).

Turning to `Cc1nc2ccc(S(=O)(=O)NC(C(=O)NC3CCCC3)C(C)C)cc2s1` (stereo not given), the RAM network inhibition was 1.87% (inactive).

For the molecule `COc1ccc(OC)c(C2CC(=O)N3CN(c4ccccc4)CSC3=C2C#N)c1` (stereo not given), the RAM network inhibition was 0.06% (inactive).

As for `Brc1ccc(-c2nnc(-c3ccccc3Br)o2)cc1`, the RAM network inhibition was 11.3% (inactive).

Take `CC12C(=O)N(c3ccccn3)C(=O)C1C1C=CC2C1` (stereo not given): the RAM network inhibition was 1.11% (inactive).

As to `Cc1c(C(=O)NCC2CCCO2)sc2nc(-c3ccccc3)cn12` (stereo not given), the RAM network inhibition is 1.08% (inactive).

Turning to `Cc1ccc(C)c(C(=O)COC(=O)c2ccc(Br)o2)c1`, the RAM network inhibition was 1.4% (inactive).

Take `CCOc1ccc(NS(=O)(=O)c2ccc3[nH]c(=O)oc3c2)cc1`: the RAM network inhibition was 4.48% (inactive).

The record behind these values is PubChem BioAssay.
